# Test results reported in publication PMC5540273 (PLoS ONE, 2017).
# System: CSF1R
# Settings: concentration: 1 μM, replicates: in singlicate; n = 1
# 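Note: KINOMEscan kinase panel screen.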
row,Structure (SMILES),%Inh [%]
1,Cc1nn2c(=O)cc(N3CCOCC3)nc2n1Cc1cccc(Cl)c1Cl [GSK2342769],13
2,CCS(=O)c1ccc(-c2coc3ccc(-c4nnc(C)o4)cc23)cc1 (stereo not drawn),0
3,COc1cc(Nc2nccc(N3CCC(NC(=O)C(C)c4ccc(Cl)cc4)C3)n2)cc(OC)c1OC (stereo not drawn) [GSK1379757],4
4,COc1cc2ncn(-c3cc(OCc4ccncc4Br)c(C(N)=O)s3)c2cc1OC [GW854278],0
5,Cl.c1ccc(Cn2cnc3cc(Nc4ncnc5ccccc45)ccc32)cc1 [GW272142],4
6,CCC(=O)c1c(-c2ccccc2)c2cc(Cl)ccc2c(=O)n1Cc1cc(C(=O)NC2CC2)n(C)n1,9
7,Nc1nccc2scc(-c3ccc4c(c3)CCN4C(=O)Cc3ccccc3)c12 [GSK2576924],78
8,COc1ccc(-c2cc3c(C)nc(N)nc3n([C@H]3CC[C@H](O)CC3)c2=O)cn1,0
9,Nc1nc(-c2ccccc2F)c(-c2ccnc3ccccc23)s1 [GW560459],0
10,COc1cccc(C2=C(N(C)c3ccccc3)C(=O)NC2=O)c1 [SB-334865],4
11,CCn1c(-c2nonc2N)nc2ccccc21 [SB-693162/GW549034],0
12,COc1cc2nccc(Nc3ccc(OCc4ccc(NC(C)=O)cc4)cc3)c2cc1OC.Cl [GW440135],73
13,Cc1ccc(Oc2ccc(Nc3ncnc4cc[nH]c34)cc2C)cn1,5
14,O=C(Nc1n[nH]c2cc(-c3ccccc3F)ccc12)C1CC1 [SB-733371],0
15,O=C1NC(=O)C(c2ccccc2)=C1Nc1cccc(O)c1 [SB-390534],10
16,COc1ccc(-c2cc3c(C)nc(N)nc3n([C@H]3CC[C@H](OCCO)CC3)c2=O)cn1,5
17,Cn1c(=O)c(F)c(Nc2ccc(I)cc2F)c2c(=O)n(OC[C@H](O)CO)cnc21,21
18,Nc1n[nH]c2ncc(-c3ccccc3)cc12 [SB-517081],47
19,CCC(=O)c1c(-c2ccccc2)c2cc(Cl)ccc2c(=O)n1Cc1cc(S(C)(=O)=O)n(CC(N)=O)n1,0
20,Nc1ncnc2c1ncn2-c1ccc(Cl)cc1 [AH2635],11
21,Cc1nnc(-c2ccc3ncn(-c4ccc(S(C)=O)cc4)c3c2)o1 (stereo not drawn),12
22,COc1cc2ncn(-c3cc(OCc4ccc(S(C)(=O)=O)cc4)c(C(N)=O)s3)c2cc1OC [GW869979],0
23,CCC(=O)c1c(-c2ccccc2)c2cc(Cl)ccc2c(=O)n1Cc1ccc(C(=O)O)cc1,2

# System: CSK
# Settings: concentration: 1 μM, replicates: in singlicate; n = 1
row,Structure (SMILES),%Inh [%]
1,CCc1nc(-c2cccc(C)c2)c(-c2ccncc2)s1,0
2,COc1cc(OC)cc(-c2cc3cnc(N)nc3nc2NC(=O)NC(C)(C)C)c1,0
3,Nc1ncnc2c1ncn2-c1cccc(F)c1 [SKF-97560],0
4,COc1cc2ncn(-c3cc(OCc4ccncc4)c(C(N)=O)s3)c2cc1OC [GSK336313],0
5,Fc1cccc(CSc2nnc(-c3ccc4c(c3)CCO4)o2)c1,0
6,CCC(=O)c1c(-c2ccccc2)c2cc(Cl)ccc2c(=O)n1Cc1cc(S(C)(=O)=O)n(CCC(C)(C)O)n1,0
7,CCn1c(-c2ccoc2)nc2cnccc21 [SB-733887],0
8,CCc1ccc(-c2ccc3c(c2)-c2nn(C)cc2S(=O)(=O)N3C)cc1,2
9,COc1ccc(-c2coc3ccc(-c4nnc(SCc5cccc(C#N)c5)o4)cc23)cc1,20
10,COC(=O)c1c(-c2ccccc2)c2cc(C)ccc2c(=O)n1Cc1ccccc1,0
11,Cl.NS(=O)(=O)c1cccc(Nc2cc(-c3ccc(F)cc3)n[nH]2)c1 [GW824645],0
12,COC(=O)c1c(-c2ccccc2)c2cc(Br)ccc2c(=O)n1Cc1ccc(NC(=O)CCC(=O)O)cc1,0
13,COc1ccc(CNC(=O)NC2CCN(c3ccnc(Nc4ccc(F)cc4)n3)C2)cc1 (stereo not drawn) [GSK1379706],5
14,CCS(=O)(=O)c1ccc(OC)c(Nc2ncc(-c3ccc(F)cc3)o2)c1.Cl [GW591947],0
15,Cc1nn2c(=O)cc(N3CCOCC3)nc2n1Cc1cccc(Cl)c1Cl [GSK2342769],0
16,CCS(=O)c1ccc(-c2coc3ccc(-c4nnc(C)o4)cc23)cc1 (stereo not drawn),19
17,COc1cc(Nc2nccc(N3CCC(NC(=O)C(C)c4ccc(Cl)cc4)C3)n2)cc(OC)c1OC (stereo not drawn) [GSK1379757],0
18,COc1cc2ncn(-c3cc(OCc4ccncc4Br)c(C(N)=O)s3)c2cc1OC [GW854278],6
19,Cl.c1ccc(Cn2cnc3cc(Nc4ncnc5ccccc45)ccc32)cc1 [GW272142],64

row,Structure (SMILES),%Inh [%]
1,CCC(=O)c1c(-c2ccccc2)c2cc(Cl)ccc2c(=O)n1Cc1cc(C(=O)NC2CC2)n(C)n1,0
2,Nc1nccc2scc(-c3ccc4c(c3)CCN4C(=O)Cc3ccccc3)c12 [GSK2576924],0
3,COc1ccc(-c2cc3c(C)nc(N)nc3n([C@H]3CC[C@H](O)CC3)c2=O)cn1,0
4,Nc1nc(-c2ccccc2F)c(-c2ccnc3ccccc23)s1 [GW560459],0
5,COc1cccc(C2=C(N(C)c3ccccc3)C(=O)NC2=O)c1 [SB-334865],0
6,CCn1c(-c2nonc2N)nc2ccccc21 [SB-693162/GW549034],5
7,COc1cc2nccc(Nc3ccc(OCc4ccc(NC(C)=O)cc4)cc3)c2cc1OC.Cl [GW440135],0
8,Cc1ccc(Oc2ccc(Nc3ncnc4cc[nH]c34)cc2C)cn1,20
9,O=C(Nc1n[nH]c2cc(-c3ccccc3F)ccc12)C1CC1 [SB-733371],0
10,O=C1NC(=O)C(c2ccccc2)=C1Nc1cccc(O)c1 [SB-390534],0
11,COc1ccc(-c2cc3c(C)nc(N)nc3n([C@H]3CC[C@H](OCCO)CC3)c2=O)cn1,13
12,Cn1c(=O)c(F)c(Nc2ccc(I)cc2F)c2c(=O)n(OC[C@H](O)CO)cnc21,20
13,Nc1n[nH]c2ncc(-c3ccccc3)cc12 [SB-517081],0
14,CCC(=O)c1c(-c2ccccc2)c2cc(Cl)ccc2c(=O)n1Cc1cc(S(C)(=O)=O)n(CC(N)=O)n1,4
15,Nc1ncnc2c1ncn2-c1ccc(Cl)cc1 [AH2635],0
16,Cc1nnc(-c2ccc3ncn(-c4ccc(S(C)=O)cc4)c3c2)o1 (stereo not drawn),0
17,COc1cc2ncn(-c3cc(OCc4ccc(S(C)(=O)=O)cc4)c(C(N)=O)s3)c2cc1OC [GW869979],0
18,CCC(=O)c1c(-c2ccccc2)c2cc(Cl)ccc2c(=O)n1Cc1ccc(C(=O)O)cc1,0
